According to patent publication US5487994, “Insertion and deletion mutants of FokI restriction endonuclease” (The Johns Hopkins University):

B1: hemi-methylated substrate (GGATG strand) (dsDNA)
DNA 1: CTAGAGTCAGAATTCGAAGACTTGCCGGATGATCTGCAGGCCAGCTGTGGCGTCTAAATTGA
DNA 2: AGCTTCAATTTAGACGCCACAGCTGGCCTGCAGATCATCCGGCAAGTCTTCGAATTCTGACT
modifications: N6-methyladenine in GGATG strand of FokI site
B2: hemi-methylated substrate (CATCC strand) (dsDNA)
DNA 1: B1 DNA 1
DNA 2: B1 DNA 2
modifications: N6-methyladenine in CATCC strand of FokI site
B3: fully methylated substrate (dsDNA)
DNA 1: B1 DNA 1
DNA 2: B1 DNA 2
modifications: N6-methyladenine in both strands of FokI site

Target: FokI endonuclease wild-type (Flavobacterium okeanokoites, UniProt P14870 P14870:2-579)
Sequence (P14870 2-579, one chain of several): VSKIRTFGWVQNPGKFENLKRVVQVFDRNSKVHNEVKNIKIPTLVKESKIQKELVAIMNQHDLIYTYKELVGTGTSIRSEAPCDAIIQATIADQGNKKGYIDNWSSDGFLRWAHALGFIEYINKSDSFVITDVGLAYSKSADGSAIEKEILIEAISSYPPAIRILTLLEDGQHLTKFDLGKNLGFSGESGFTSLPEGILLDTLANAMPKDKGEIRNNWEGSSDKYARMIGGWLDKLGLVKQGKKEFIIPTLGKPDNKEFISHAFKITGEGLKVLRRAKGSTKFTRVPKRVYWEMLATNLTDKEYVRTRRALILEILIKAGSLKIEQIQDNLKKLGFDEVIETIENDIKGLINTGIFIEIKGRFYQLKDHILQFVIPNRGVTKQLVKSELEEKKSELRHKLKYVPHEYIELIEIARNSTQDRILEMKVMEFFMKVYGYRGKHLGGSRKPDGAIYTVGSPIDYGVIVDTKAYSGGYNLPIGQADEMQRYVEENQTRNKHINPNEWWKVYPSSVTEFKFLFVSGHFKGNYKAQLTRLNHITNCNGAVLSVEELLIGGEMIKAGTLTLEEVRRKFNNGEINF
Assay: filter; with poly(dI-dC), 1 mM EDTA, 22 C
Settings: tags: expressed in E. coli RR1 from pRRSfokIR; label: 32P
Method: The filter binding assays were performed in duplicate using *Fok*I or mutant enzymes and the four different synthetic substrates, SEQ ID NO:12, SEQ ID NO:13, hemi-methylated oligonucleotide of SEQ ID NO:12 and hemi-methylated oligonucleotide of SEQ ID NO:13. Nine different concentrations for each of the enzymes were made by serial dilutions ([…], 2000, 667, 222, 74.1, 24.7, 8.23, 2.74 and 0.914 nM). The enzymes were mixed with 40 nM of each labelled substrate along with 50 μg/ml p(dI-dC) and 50 μg/ml BSA in 50 μl of buffer A[10 mM Tris. phosphate (pH 8.0), 7 mM 2-mercaptoethanol, 1 mM EDTA, 50 mM NaCl, and 10% (vol/vol) glycerol]. The samples were incubated at 22° C. for 1 hr and then loaded on to nitrocellulose filters. The filters were washed twice with 0.5 ml of buffer A, dried and counted using the scintillation counter.
Why does the four amino-acid residue insertions enable the mutant enzymes to cleave hemi-methylated DNA and not the larger inserts? The four codon insertions could increase the affinity of the mutants for the hemi-methylated DNA. The binding affinities of wild-type enzyme and both four codon insertion mutants were compared by filter binding assays using the synthetic oligonucleotide substrates (FIGS. 9A, 9B and 9C). The binding affinities were measured in the presence of non-specific DNA, poly dI-dC.

| Binder | binding signal |
| --- | --- |
| B1 | ~100 fold less efficient than unmethylated |
| B2 | ~100 fold less efficient than unmethylated |
| B3 | ~100 fold less efficient than unmethylated |
